Screening data: PubChem, National Center for Advancing Translational Sciences (NCATS)
BAZ2B block: qHTS Assay for Inhibitors of BAZ2B; Bromodomain adjacent to zinc finger domain protein 2B (Homo sapiens), Q9UIF8; AlphaScreen BAZ2B-H3K14Ac peptide displacement; Potency, µM (highest dose often 114 µM), for the others: at the highest dose activity change, negative = inhibition, usual class: inhibitors; 360,000 compounds, 4.4% hits; note: % is set by controls: 0 for no effect and ±100 for the full control effect; nearly all actives have a fitted effect of over 60% in size
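BAZ2B (50 nM) with biotin-H3(5-23)K14Ac peptide (50 nM) in PBS pH 7.4, 0.01% Tween-20, preformed 30 min, then compound 30 min at room temperature; top concentration 110uM. AlphaScreen streptavidin donor/nickel chelate acceptor beads (10 ug/mL final), 20 min dark, signal read.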
HP1b binding inh: HTS for Inhibitors of HP1-beta Chromodomain Interactions with Methylated Histone Tails; Chromobox protein homolog 1 (Homo sapiens), P83916; AlphaScreen HP1-beta / biotin-H3K9me3 peptide binding; 390,000 compounds, 0.56% hits; Potency, µM (series often up to 114 µM), inactives show at the highest dose activity change, negative = inhibition, most hits filed as inhibitors; note: nearly all actives have a fitted effect of over 70% in size
Target sequence (P83916 whole entry, looked up): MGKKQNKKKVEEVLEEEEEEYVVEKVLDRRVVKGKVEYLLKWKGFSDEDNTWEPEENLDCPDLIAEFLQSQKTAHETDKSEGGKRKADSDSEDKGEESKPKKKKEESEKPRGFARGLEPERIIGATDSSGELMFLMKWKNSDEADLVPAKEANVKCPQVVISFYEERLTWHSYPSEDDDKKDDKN
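HP1-beta protein (50 nM final) preincubated 30 min at room temperature with biotinylated H3(1-18)K9me3 peptide (50 nM) in PBS pH 7.4, 0.01% Tween-20, then compound added for 30 min. AlphaScreen streptavidin donor/nickel chelate acceptor beads (10 ug/mL final), 30 min dark, luminescence read.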
Sfp PPTase inh: qHTS Assay for Inhibitors of Bacillus subtilis Sfp phosphopantetheinyl transferase (PPTase); 310,000 compounds, 3.5% hits; Potency, µM, inactives show largest response in the series, negative = inhibition, most hits filed as inhibitors; AID 1490, 2009; Biochemical Sfp PPTase activity, qHTS;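 note: the enzyme is Sfp with the accession as filed and its product quenches rhodamine fluorescence; 0% = enzyme reaction without inhibitor and -100% = no enzyme wells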
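With Hepes-Na pH 7.6 buffer containing 10 mM MgCl2, Sfp (15 nM) modified BHQ-2-YbbR (12.5 uM) using rhodamine-CoA (5 uM). Two reads 30 minutes apart at 525/598 nm yielded each well's rate.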
L3MBTL1 block: qHTS Assay for the Inhibitors of L3MBTL1; Lethal(3)malignant brain tumor-like protein 1 (Homo sapiens), Q9Y468; 230,000 compounds, 0.66% hits; AlphaScreen L3MBTL1–H3K9me1 peptide binding; Potency, µM (top dose mostly 57.1 µM), for inactives: at the top dose activity, negative = inhibition, hits mostly inhibitors; note: % is set by controls: 0 for no effect and ±100 for the full control effect; nearly all actives have a fitted effect of over 60% in size
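AlphaScreen assay: L3MBTL1 (50 nM final) was preincubated 30 min at room temperature with biotinylated H3(1-15)K9me1 peptide (75 nM final), then 30 min with library compounds; streptavidin donor and nickel chelate acceptor beads (10 ug/mL final) added, 30 min dark.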
G9a inh: qHTS Assay for Inhibitors of Histone Lysine Methyltransferase G9a. AID 504332, 2011. G9a H3K9 monomethylation, AlphaScreen, 2 h. Potency, µM (titrated, usually from 102 µM), without a hit: top-dose activity, negative = inhibition, hits mostly inhibitors. Histone-lysine N-methyltransferase EHMT2 (Homo sapiens), Q96KQ7. 350,000 compounds, 8.8% hits; note: % is set by controls: 0 for no effect and ±100 for the full control effect; nearly all actives have a fitted effect of over 75% in size
Target sequence (Q96KQ7 913-1193 limits assumed): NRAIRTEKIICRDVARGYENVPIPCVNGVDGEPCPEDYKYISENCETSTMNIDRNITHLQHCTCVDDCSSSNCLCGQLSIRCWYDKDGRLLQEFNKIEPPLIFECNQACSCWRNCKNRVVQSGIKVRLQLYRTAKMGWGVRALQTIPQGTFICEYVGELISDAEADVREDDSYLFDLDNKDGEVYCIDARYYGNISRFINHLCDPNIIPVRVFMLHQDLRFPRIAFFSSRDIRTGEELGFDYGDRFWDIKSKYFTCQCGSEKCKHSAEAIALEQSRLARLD
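Readings reflect AlphaScreen signal from monomethyl-H3K9 antibody detection. HMT at 20 nM; substrate b-H3K9 500 nM; cofactor SAM 20 uM; 2 h RT reaction; compounds tested as titrations in qHTS with 15 min preincubation.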
JMJD2A Tudor inh: qHTS Assay for Inhibitors of JMJD2A-Tudor Domain; AID 504339, 2011; 390,000 compounds, 4.4% hits; AlphaScreen JMJD2A-Tudor / H3K4me3 peptide binding; Potency, µM (titrated, usually from 114 µM), without a hit: top-dose activity change, negative = inhibition, actives largely listed as inhibitors; note: % is set by controls: 0 for no effect and ±100 for the full control effect; nearly all actives have a fitted effect of over 50% in size
Active calls of the source: *; ? = inconclusive; . = no result shown; [ ] = remark or other dose. Compounds with a hit are over-represented: about 12% of the library has one in this group of screens. Calls come from the whole dose curve; as a rule, active = well fitted curve in the direction sought with a large enough effect; inconclusive = small, poorly fitted or top-dose-only effect, or another doubt; inactive = no such curve, though single readings can be large; an effect the other way counts as inactive or inconclusive. Potency is the fitted concentration of half-maximal effect.

SMILES	BAZ2B block	HP1b binding inh	Sfp PPTase inh	L3MBTL1 block	G9a inh	JMJD2A Tudor inh
COc1ccc(Cl)cc1NC(=O)c1nc(S(C)(=O)=O)ncc1N(Cc1ccc(C)cc1)Cc1ccco1	?	41.4%	.	.	-3.7%[59 µM]	-15.2%
COc1c(N2C[C@@H]3CCCN[C@H]3C2)c(F)cc2c(=O)c(C(=O)O)cn(C3CC3)c12	.	.	12.6%	.	-9.3%[2.33 µM]	.
CCN(c1ccccc1)c1nc(N)nc(C#N)n1	.	11.1%[57 µM]	.	.	.	3.1%[57.1 µM]
Cc1ccc(/C=N/Nc2ccc3ccccc3n2)o1	?	-23.8%	9.2%	6.6%	-45.7%	?
COc1cccc(C(c2sc3nc(-c4ccco4)nn3c2O)N2CCC(C)CC2)c1 (stereo not drawn)	?	-6.6%	.	.	17.8µM*	-26.9%
COC(=O)[C@@]1(Cc2ccc(OC)cc2)[C@H]2c3cc(C(=O)N4CCCC4)n(Cc4ccc(S(C)(=O)=O)cc4)c3C[C@H]2CN1C(=O)c1ccccc1	.	.	15.5%	.	.	.
Cc1ccc(OCC(=O)N2CCC(N3CC(C)CC(C)C3)CC2)cc1 (stereo not drawn)	-36.8%	?	4.6%	.	25.1µM*	1.58µM*
Cc1cc(C)c(NC(=O)CN2CCN(C)CC2)c(C)c1	-1.3%	35.4%	4.0%	.	-30.6%	-6.3%
COCCCn1c(=O)c2sccc2n2c(CCCC(=O)Nc3ccc(F)c(F)c3)nnc12	-6.2%	30.3%	.	.	-3.4%[59 µM]	-13.3%
COCCCNCCCOc1ccc(Cl)cc1C(C)(C)C	0.6%	-27.0%	?	3.0%	?	28.2µM*
CC(C)(C)NC(=O)NC(=O)CN1CCN(c2ccc(O)cc2)CC1	-27.0%	?	-92.9%	3.8%	3.16µM*	22.4µM*
COc1cccc(N2CCN(c3ncc4c(n3)CCN(Cc3ccc(Br)cc3)C4)CC2)c1	22.4µM*	-21.2%	.	.	6.8%[12.7 µM]	56.2µM*
COC(=O)[C@H]1C[C@@H]1[C@H](NC(=O)[C@H]1C[C@@H]1[C@H](NC(=O)OCc1ccccc1)c1ccccc1)c1ccccc1	-1.6%	26.9%	12.3%	-1.3%	44.7µM*	-11.9%
C=CCc1ccc(OCCCCNC(C)CC)c(OC)c1 (stereo not drawn)	-32.1%	-18.6%	-8.6%	5.0%	14.1µM*	14.1µM*
O=C1/C(=C\c2ccncc2)CCc2ccccc21	-8.8%	41.4%	.	-5.8%	12.2%[2.33 µM]	-20.0%
O=C(O)CC/C(=C\c1ccccc1[N+](=O)[O-])c1nc2ccccc2s1	-21.9%	47.7%	19.4%	-7.4%	-42.3%	-8.4%
O=S(=O)(c1cc(Cl)ccc1Cl)N1CCNCC1	9.7%	17.7%	10.6%	.	11.6%	-19.3%
COc1ccc(CN2CCCC(C(=O)N3CCc4ccccc4C3)C2)cc1OC (stereo not drawn)	89.1µM*	-6.5%	-21.5%	.	?	22.4µM*
COc1ccc(/C=N/Nc2ncccc2[N+](=O)[O-])c(OC)c1	39.8µM*	?	8.8%	.	28.2µM*	50.1µM*
CC(C)c1ccc2c(c1)C(c1ccc(N3CCOCC3)cc1)=NNC(c1cccs1)=N2	?	-16.7%	13.0%	-27.5%	44.7µM*	?
CC(OC(=O)c1ccc2c(c1)C(=O)N(Cc1ccncc1)C2=O)C(=O)Nc1cccc(Cl)c1Cl (stereo not drawn)	-0.5%	-5.1%	-5.7%	7.7%	89.1µM*	-28.2%
COc1cc(NC(=O)C2CC2)c(C(=O)O)cc1OC	11.4%	40.5%	-12.6%	0.8%	50.1µM*	-16.7%
NC(=S)c1ccc[n+]([O-])c1	.	?	.	.	.	1.12µM*
N=C1C=CC(=C(c2ccc(N)cc2)c2ccc(N)cc2)C=C1	.	?	.	.	.	7.08µM*
Cc1c2cnn(CC(=O)NCC(C)c3ccccc3)c(=O)c2c(C)n1Cc1cccc(Cl)c1 (stereo not drawn)	-1.2%	55.4%	.	.	11.8%[59 µM]	-2.0%
SMILES	BAZ2B block	HP1b binding inh	Sfp PPTase inh	L3MBTL1 block	G9a inh	JMJD2A Tudor inh
C/C=C(\C)C(=O)O[C@H]1C[C@@]2(C)CCC(C(C)C)C2(O)CC[C@@]1(C)O (stereo partly drawn)	.	.	10.8%	.	.	.
Cc1nn(C(=O)c2ccccc2)c(C)c1S(=O)(=O)N1CCCCCC1	17.7%	36.7%[57 µM]	.	.	3.3%[59 µM]	9.6%
COc1ccccc1N1CCN(C(=O)COc2cc(C)ccc2C)CC1	0.6%	?	-6.9%	0.3%	-9.6%[59 µM]	20µM*
CCCCOC(=O)C1[C@H]2C(=O)N(c3ccccc3CC)C[C@]23C=C[C@H]1O3 (stereo partly drawn)	7.8%	36.8%	-7.1%	-4.1%	-15.0%[12.7 µM]	-7.3%
CCC1CCCCN1S(=O)(=O)c1ccc(C(=O)Nc2sc3c(c2C(N)=O)CCC3)cc1 (stereo not drawn)	-2.9%	14.3%[57 µM]	.	.	-0.2%[59 µM]	-26.3%
CCOc1ccc(Oc2ccc(S(=O)(=O)N3CCOCC3)cc2NC(=O)C2=COCCO2)cc1	0.1%	-3.0%	.	-8.5%	14.0%[2.33 µM]	-21.9%
C=C1c2cc(OC)ccc2NC(=O)N1CC	3.4%	31.0%	19.0%	-3.2%	31.6µM*	-12.6%
CC(=O)C(C(c1ccccc1)N1CCOCC1)N1CCOCC1 (stereo not drawn)	.	-23.2%	.	.	.	-22.1%
C=CCn1c(CCn2c3ccccc3c3ccccc32)n[nH]c1=S	10.1%	15.4%	-13.6%	-4.8%	?	-28.6%
O=[N+]([O-])c1ccc(CN2CCN(c3ccc([N+](=O)[O-])cc3)CC2)cc1	25.1µM*	50.1µM*	-27.8%	.	12.6µM*	3.16µM*
CCOc1ccc(N)cc1OC	?	-18.3%	4.8%	-19.3%	50.1µM*	?
O=C(Nc1ccc(Br)cc1F)c1ccc2nc(CCc3ccccc3)oc2c1	-2.6%	23.2%[57 µM]	.	.	16.8%[59 µM]	-31.3%
CCC(=O)O[C@@]1(C(=O)SCF)[C@@H](C)C[C@H]2[C@@H]3C[C@@H](F)C4=CC(=O)C=C[C@@]4(C)[C@]3(F)[C@@H](O)C[C@]21C	.	.	21.2%	.	7.2%[21.5 µM]	.
